NPC1 prom act – qHTS Assay for NPC1 Promoter Activators | Huh7 NPC1 promoter luciferase reporter, 24 h | Potency, µM (titrated, usually from 9.22 µM), without a hit: at the highest dose activation, actives largely listed as activators | 2.4% of 320,000 active; further: % of control where 0% means no effect; nearly all actives have a fitted effect of over 60% in size
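Stably transfected Huh7 (NPC1 promoter→luciferase), 1500 cells/well in Opti-MEM + 10% FBS, 2 h settle, then compound 24 h at 37 °C. Luminescence after 10 min with Amplite reagent.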
FLuc counter – qHTS profiling assay for firefly luciferase inhibitor/activator using purifed enzyme and Km concentrations of substrates (counterscreen for miR-21 project) | purified FLuc, Km substrates, luminescence inhibition | Luciferin 4-monooxygenase (Photinus pyralis), P08659 | 6.9% of 360,000 active | Potency, µM (titrated, usually from 57.5 µM), for the others: top-dose activity change, negative = inhibition, usual class: inhibitors;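 further: plate controls were vehicle for no effect and reference inhibitor for full effect; nearly all actives have a fitted effect of over 55% in size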
Target sequence (P08659 whole entry, looked up): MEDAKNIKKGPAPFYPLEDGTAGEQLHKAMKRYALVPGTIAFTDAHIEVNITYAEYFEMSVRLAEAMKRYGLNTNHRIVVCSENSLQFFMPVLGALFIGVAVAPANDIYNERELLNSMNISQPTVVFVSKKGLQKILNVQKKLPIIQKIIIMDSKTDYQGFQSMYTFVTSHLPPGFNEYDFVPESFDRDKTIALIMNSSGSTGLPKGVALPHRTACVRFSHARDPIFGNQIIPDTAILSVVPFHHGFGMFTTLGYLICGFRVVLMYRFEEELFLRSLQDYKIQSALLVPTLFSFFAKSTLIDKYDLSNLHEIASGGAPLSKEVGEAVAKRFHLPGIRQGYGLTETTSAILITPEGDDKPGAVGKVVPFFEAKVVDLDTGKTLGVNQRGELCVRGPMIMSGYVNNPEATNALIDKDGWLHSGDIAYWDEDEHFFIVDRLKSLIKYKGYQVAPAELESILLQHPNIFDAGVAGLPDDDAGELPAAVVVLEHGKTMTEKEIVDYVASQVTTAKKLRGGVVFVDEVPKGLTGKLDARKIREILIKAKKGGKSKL
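Purified P. pyralis luciferase (10nM final) with 10uM D-luciferin and 10uM ATP (Km levels) in 50mM Tris acetate pH 7.5, 10mM Mg acetate, 0.01% Tween-20, 0.05% BSA; qHTS 6-point titration, ~60 µM downward; luminescence read.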
ELG1 genotoxic – qHTS screen for small molecules that induce genotoxicity in human embryonic kidney (HEK293T) cells expressing luciferase-tagged ELG1. HEK293T ELG1-luciferase reporter, luminescence, 16 h. 1.3% of 330,000 active. Potency, µM (titrated, usually from 46 µM), inactives show at the highest dose activity change, positive = activation, hits mostly activators. AID 504466, 2011; further: % of control where 0% means no effect; nearly all actives have a fitted effect of over 60% in size
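Genotoxicity was scored as increased ELG1-luciferase reporter signal, measured by ONE-Glo luminescence (30 min, room temperature). Compound or vehicle exposure of the HEK293T reporter cells lasted 16 hr at 37°C.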
KinaseGlo FLuc – Counterscreen for Luciferase (Kinase-Glo TM) Inhibition. Luciferin 4-monooxygenase (Photuris pensylvanica), Q27757. Kinase-Glo luciferase, ATP luminescence, 8 min. Potency, µM (doses to about 38.3 µM), inactives show top-dose activity change, negative = inhibition, hits mostly inhibitors. 0.28% of 200,000 active. AID 1379, 2008; further: on the % scale 0 is the no-effect control and ±100 the full control effect; nearly all actives have a fitted effect of over 60% in size
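Kinase-Glo luciferase light output from ATP and luciferin was measured with 10 uM ATP, within the enzyme's linear range. Buffer: 50 mM imidazole pH 7.2, 50 mM KCl, 7 mM MgCl2, 0.01% Tween 20, 0.05% BSA; luminescence read after 8 min at ambient temperature.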
Rab9 prom act – qHTS Assay for Rab9 Promoter Activators; Huh7 Rab9 promoter-luciferase reporter, luminescence, 24 h; Potency, µM (highest dose often 9.22 µM), inactives show at the top dose activation, negative = inhibition, usual class: activators; 2.8% of 320,000 active; further: % of control where 0% means no effect; nearly all actives have a fitted effect of over 60% in size
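Huh7 cells stably carrying a Rab9 promoter-luciferase reporter, 1500 cells per well in OP-MEM I with 10% FBS, treated with compound 24 hours at 37C. Luciferase activity read by luminescence after 10 minutes with Amplite reagent.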
SMN2 splice enh – qHTS Assay for Enhancers of SMN2 Splice Variant Expression; HEK293 SMN2-luciferase splicing reporter, luminescence, 30-36 h; Potency, µM (doses to about 46.1 µM), inactives show at the highest dose activity change, positive = activation, most hits filed as activators; 2.8% of 210,000 active; AID 1458, 2008; further: % of control where 0% means no effect; nearly all actives have a fitted effect of over 55% in size
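HEK293 cells carry an SMN2 minigene-luciferase reporter in which exon 7 inclusion puts luciferase in frame. Cells were seeded at 2000 cells/well, attached for 10-12 hours, then exposed to compounds for 30-36 hours at 37C before ONE-Glo luminescence.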
An asterisk follows results filed as active; ? = inconclusive; . = no result given; [ ] = another dose, or the depositor's remark. Compounds with a hit are over-represented: about 7.4% of the library has one in this group of screens. The call rests on the fitted dose curve; in most records, active means well fitted curve in the direction sought with a large enough effect; inconclusive means small, poorly fitted or top-dose-only effect, or another doubt; inactive means no such curve, though single readings can be large; an effect the other way counts as inactive or inconclusive. Potency means the concentration at half of the fitted maximal effect.

SMILES	NPC1 prom act	FLuc counter	ELG1 genotoxic	KinaseGlo FLuc	Rab9 prom act	SMN2 splice enh
Cc1ccc(NC(=O)c2ccc3nsnc3c2)c(Cl)c1	0.5µM*	1.5µM*	?	.	0.32µM*	.
CC1(C)CC(=O)c2c(O)cc(OCc3ccc(Br)cc3)cc2O1	2.5µM*	3µM*	2.6µM*	16%	2.8µM*	?
COc1ccc(C(=O)Nc2nc3n(n2)C(c2ccc(Cl)cc2)C=C(c2ccccc2)N3)cc1OC (stereo not given)	.	?	.	.	.	-3%
O=C(Cn1c(=O)nc(-c2ccccc2)c2cc(Cl)ccc21)N1CCN(c2ccccc2F)CC1	.	-1%	.	.	.	.
CC(=O)NNc1ncnc2c1cnn2-c1ccc(C)c(Cl)c1	2%	24µM*	16%	4%	16%	2%
C=CCN1c2ccccc2[C@]23C[C@@H](C(=O)OC)N(C(=O)COCc4ccccc4)C2=NC(C(=O)OC)=C(C(=O)OC)[C@H]13	.	.	.	-4%[7.66 µM]	.	5%[9.22 µM]
N#Cc1c(/N=C/c2ccco2)sc2c1CCC2	-3%	2.4µM*	2%	-28%	-1%	.
Cc1ccc(C(=O)c2cnc3ccccc3c2-c2ccccc2)cc1	-4%	2%	-17%	-2%	-1%	-32%
CCOC(=O)c1cnn2c(C)cc(-c3ccc(F)cc3)nc12	2.8µM*	12µM*	?	15%	3.5µM*	11µM*
Cc1noc(NS(=O)(=O)c2ccc(NC(=O)c3ccc(OC(C)C)cc3)cc2)c1C	-1%	13µM*	3%	-3%	1%	.
CCC1CO1 (stereo not given)	.	.	.	.	.	2%
O=C(NCC1CCCO1)c1ccc2[nH]c3c(c2c1)CCCC3 (stereo not given)	5%	21µM*	12%	.	26%	.
O=C(O/N=C/c1ccc(Cl)cc1)C1CCCCC1	1%	2.7µM*	-2%	.	1%	.
O=[N+]([O-])c1ccc(N2CCN(c3nc(-c4ccc(Cl)cc4)cs3)CC2)cc1	-1%	6%	-11%	-6%	-9%	-46%
COc1ccc(-c2coc3cc(O)cc(O)c3c2=O)cc1	2.2µM*	6µM*	23µM*	1%	2.8µM*	18µM*
Cc1ccc(NC(=O)c2csc(-c3ccccc3)c2C)cc1	0.11µM*	0.095µM*	?	-25%	0.32µM*	-4%
CCC1Nc2ncnc(N3CCOCC3)c2N(Cc2ccc(Cl)cc2)C1=O (stereo not given)	.	.	4%	.	.	.
Cc1nc(NC(=O)c2ccc(OCC(C)C)cc2)sc1Cc1ccc2c(c1)OCO2	18%	21µM*	-3%	-2%	?	-21%
CC(C)(C)NC(=O)Nc1ccc(F)c(Cl)c1	-3%	?	-6%	.	-1%	.
CN(Cc1cn(-c2ccccc2)nc1-c1cc2ccccc2o1)C(=O)CCC(=O)O	17%	3µM*	?	4%	27%	5%
NNC(=O)CCc1ccc(S(=O)(=O)N2CCOCC2)cc1	-1%	0%	0%	.	-17%	.
Cn1c(SCC(=O)NC2CC2)nnc1-c1cccs1	4µM*	?	26%	.	4µM*	.
CN1CCN(c2nc(-c3ccc(Cl)s3)cs2)CC1	13%	17µM*	15%	-1%	?	11%
O=C(CSc1nnnn1-c1ccc(Cl)cc1)NC(=O)Nc1ccc2c(c1)OCCO2	?	?	17%	-3%	?	?
O=C(CSc1nnc(NC(=O)c2ccccc2)s1)NCc1ccco1	2.8µM*	4.8µM*	?	.	3.2µM*	.
C[C@H](CO)N1C[C@H](C)[C@@H](CN(C)Cc2ccc3c(c2)OCO3)Oc2ccc(NC(=O)Cn3cnnn3)cc2C1=O	.	.	1%	.	.	.
CCOC(=O)Cc1c(C)nc2cc(-c3ccc(C)cc3)[nH]n2c1=O	18%	?	?	4%	27%	?

Screening results: PubChem BioAssay, National Center for Advancing Translational Sciences (NCATS)
